Test results from ChEMBL document CHEMBL3988442, “University of Dundee, Small-Polar-MMV Screening Library” (2021).
In all, about 48,000 compounds went through this assay and about 13,000 (27%) showed an effect of 50% or more. The list shows a part of the results.

What follows are compounds tested on Wolbachia pipientis (assay: Anti-Wolbachia Cell-Based Screen). Conditions: 5 µM.
Format: functional
Design: scale not given: in the data most compounds retested in dose-response had high values

Row | Compound | Percent Effect
1 | COCCC1(CO)CCCN(C(=O)c2cc(C#N)c(=O)[nH]c2C)C1 (centres undefined) | 6.218%
2 | NC(=O)C1(c2cnccn2)CCCN1Cc1ccc(Cl)c(F)c1 (centres undefined) | 137%
3 | O=C(NCc1ccc2c(c1)OCCO2)N1CCC(CO)CC1 | -3.134%
4 | O=C(NCc1cccnc1)N[C@H]1CC[C@@]2(CCC(=O)N2CC2CC2)CC1.O=C(O)C(F)(F)F | 109.8%
5 | CCNC(=O)O[C@H]1COCCN(c2nc3ccccc3s2)C1 | 2.544%
6 | Cc1cnn(CCNCc2c(C)nn(-c3ccccc3)c2C)c1 | 2.27%
7 | CC(C)(C)C(=O)NCc1cnn2ccccc12 | -7.626%
8 | COc1ccc(S(=O)(=O)N2CCC(O)(CN(C)C)C2)cc1 (centres undefined) | 122.7%
9 | Cc1cc(C)n(CC2CN(CC(=O)N3CCNC3=O)CCO2)n1 (centres undefined) | 88.91%
10 | CC(C)(C)c1nc(CN2CCCN(Cc3cccs3)CC2)no1 | 85.49%
11 | CNC(=O)[C@@H]1C[C@H]2CN(Cc3ccc(C)o3)C[C@H]2N1C(C)=O | 14.16%
12 | O=C(NCCSC1CCCC1)c1cc(Cl)ccn1 | 3.584%
13 | Cc1ccc2cc(C(=O)NCCn3nc4ccccn4c3=O)[nH]c2c1 | 12.5%
14 | CCn1cnnc1C1CCN(C(=O)c2ccc(Cl)s2)CC1 | 1.567%
15 | Cc1ccc(NCc2ccc(C#N)cc2)c(CN(C)C)c1 | -4.346%
16 | Cc1nc(CN(Cc2cccs2)C2CCS(=O)(=O)C2)oc1C (centres undefined) | -2.391%
17 | COCCn1cc2c(n1)C(CNC(=O)c1cc(C)[nH]c1C)OCC2 (centres undefined) | 94.61%
18 | COCCCC1(CO)CCCN(Cc2cccc(C#N)c2)C1 (centres undefined) | 1.897%
19 | CCc1nnc2n1CCN(Cc1ccc3c(c1)OCCO3)C2 | 1.979%
20 | CCn1cc(S(=O)(=O)N2CCCC3(CC=CNC3=O)C2)c(C)n1 (centres undefined) | 118.1%
21 | O=C(CCc1cc(O)no1)N1CCC(Cc2ccc(F)cc2)CC1 | -4.234%
22 | Cc1ccccc1-n1ncc(C(=O)N2CCCC2c2cnn(C)c2)c1C (centres undefined) | -2.042%
23 | COCCCN1CC2(CCN(Cc3cc(C(C)C)no3)CC2)CC1=O | -15.73%
24 | Cc1cc(CN(C)CC2CC(C3CCCCC3)=NO2)no1 (centres undefined) | 7.354%
25 | CN(C)C(=O)c1n[nH]c2c1CN(CC1CCC1)C2.O=C(O)C(F)(F)F.O=C(O)C(F)(F)F | 93.12%

Row | Compound | Percent Effect
26 | Cn1nc(C2CCCN(Cc3ccsc3)C2)c2nccnc21 (centres undefined) | -5.788%
27 | Cc1ccc2c(c1)[C@@H](CC(=O)N1CCOCC1)CCO2 | 86.47%
28 | Cc1cnn(CC2CCCN2C(=O)c2ccc(F)c(F)c2)c1 (centres undefined) | 123.6%
29 | Cc1cnccc1-n1nc(C(C)C)nc1CCN(C)S(C)(=O)=O | -12.77%
30 | O=C(COCC1CC1)N1CCCC(n2cccn2)C1 (centres undefined) | 4.687%
31 | O=C(c1ccoc1)N1CCC2(C1)CN(c1nccs1)C2 | -3.02%
32 | CCC(CO)N(Cc1cccc(O)c1)Cc1ccccc1C (centres undefined) | -1.955%
33 | CN1CCN(C(=O)CCC(=O)c2cccs2)Cc2ccccc21 | -12.13%
34 | CCC(=O)N1CCC(c2ncncc2C)CC1 | 105.8%
35 | CSc1nc(C2CC2)nc(C)c1C(=O)NCc1ncc(C)o1 | 6.945%
36 | Cc1nc(C)n(CC2CN(CCc3ccncc3)CCO2)n1 (centres undefined) | -6.873%
37 | C=C(C)COc1cccc(CNCc2nc3ccccc3c(=O)[nH]2)c1 | -21.19%
38 | Cc1cc(-c2nn(C)c(Cl)c2CN2CCOC(C(=O)O)C2)no1 (centres undefined) | -7.215%
39 | Cc1ccc(S(=O)(=O)NC(=O)c2cccc3c2OCCO3)c(C)c1 | -13.25%
40 | Cc1ccc(-c2ccc(C(=O)NCCC(=O)N(C)C)c(F)c2)cc1 | -15.57%
41 | Cc1ccccc1CN1CCC2(CC1)CN(S(=O)(=O)c1ccccc1)C2.O=C(O)C(F)(F)F | -17.23%
42 | CC(C)c1ccc(OCCC(=O)N(C)CC(=O)N(C)C)cc1 | -12.7%
43 | CC(=O)N1CCN(C[C@H]2CC[C@@H](Cc3ccc4c(c3)OCO4)O2)CC1 | 6.248%
44 | CCCS(=O)(=O)CC(=O)N1CCCC1c1noc(C2CC2)n1 (centres undefined) | -6.337%
45 | O=C(NCCNc1ncccn1)C1CC(=O)N(CC(F)(F)F)C1 (centres undefined) | 1.939%
46 | O=C(O)C(F)(F)F.O=C(c1ccc2[nH]ccc2c1)N1Cc2nc(CN3CCCCC3)oc2C1 | -9.773%
47 | O=C(CSc1ccccc1Cl)NS(=O)(=O)c1ccc2c(c1)OCCO2 | 0.8211%
48 | CC(C)c1nc(C2CCCN2Cc2ccn(C)c(=O)c2)no1 (centres undefined) | -1.235%
49 | Nc1nccnc1C(=O)N1CC(OCc2cccc3ccccc23)C1 | -5.576%
